Rows were chosen to be rich in hits. Some 10% of all compounds tested hit in one or more screens of this group.
3T3 cytotox: kills NIH 3T3 cells; NIH 3T3 viability, CellTiter-Glo ATP luminescence, 48-72 h; Potency, µM (highest dose often 96.7 µM), most hits filed as inhibitors; AID 1345082; hit rate 4.3% among 94,000; note: nearly all actives have a fitted effect of over 55% in size
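Luminescent ATP readout (CellTiter-Glo, 10 min RT) after 48 or 72 hr compound exposure of NIH 3T3 cells seeded at 400 cells/well in 1536-well format; quantitative HTS.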
GPT2 inh: inhibitors of human GPT2 alanine aminotransferase; Potency, µM (top dose mostly 57.7 µM), hits mostly inhibitors; Recombinant GPT2, coupled pyruvate oxidase/HRP Amplex Red fluorescence; Q8TD30; hit rate 0.25% among 100,000; note: nearly all actives have a fitted effect of over 60% in size
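Inhibition is scored from Amplex Red fluorescence generated when pyruvate oxidase and HRP act on pyruvate released by GPT2. Reactions contain 10ng/uL enzyme, 250uM a-KG and 2mM L-alanine and run 30 min at room temperature.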
NPR1 antag: blocks ANP-stimulated signaling of human Npr1 receptor. Potency, µM (highest dose often 46.3 µM), most hits filed as inhibitors. HEK293 hNpr1 GloSensor cGMP, ANP-stimulated luminescence. AID 1347048. P16066. hit rate 1.6% among 76,000; calls by dose curve; note: nearly all actives have a fitted effect of over 60% in size
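HEK293 cells stably expressing human Npr1 and cGMP GloSensor pGS-40F, loaded 2 h with 2% GloSensor reagent, given compound 30 min at room temperature. Luminescence read before and 20 min after 0.1 nM hNppA.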
Luciferase inh: blocks purified firefly luciferase enzyme activity; P08659; purified P. pyralis luciferase, luminescence, biochemical; Potency, µM (series often up to 115 µM), usual class: inhibitors; hit rate 2.5% among 76,000; AID 1347043; note: nearly all actives have a fitted effect of over 65% in size
Target sequence (P08659 whole entry, looked up): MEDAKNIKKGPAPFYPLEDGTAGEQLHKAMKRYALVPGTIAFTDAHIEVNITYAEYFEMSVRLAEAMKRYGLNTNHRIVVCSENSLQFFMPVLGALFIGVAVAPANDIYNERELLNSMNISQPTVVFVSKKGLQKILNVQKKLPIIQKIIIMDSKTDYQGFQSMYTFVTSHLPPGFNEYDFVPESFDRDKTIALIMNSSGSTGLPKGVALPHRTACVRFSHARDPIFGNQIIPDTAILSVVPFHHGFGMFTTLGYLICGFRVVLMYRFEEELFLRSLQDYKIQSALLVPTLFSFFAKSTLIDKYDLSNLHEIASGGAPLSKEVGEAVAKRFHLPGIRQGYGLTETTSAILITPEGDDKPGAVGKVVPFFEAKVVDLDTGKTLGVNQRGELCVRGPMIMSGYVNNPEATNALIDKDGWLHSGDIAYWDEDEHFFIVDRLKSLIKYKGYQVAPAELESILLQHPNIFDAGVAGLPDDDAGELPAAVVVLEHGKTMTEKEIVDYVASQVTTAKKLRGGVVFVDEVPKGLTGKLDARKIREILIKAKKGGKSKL
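Cell-free enzyme assay, 10nM P. pyralis luciferase, luciferin and ATP each at 10uM. Inhibition profiled over a 6-point titration, read as luminescence.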
HEK293 tox: HEK 293 cell cytotoxicity | hit rate 6.6% among 94,000 | Potency, µM (doses to about 115 µM), usual class: inhibitors | HEK 293 viability, ATP luminescence (CellTiter-Glo), 48-72 h; note: nearly all actives have a fitted effect of over 60% in size
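HEK 293 cells seeded at 250 cells/well were exposed to compound for 48 or 72 hr at 37 degree Celsius. Viability taken as ATP content by CellTiter-Glo luminescence.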
Of the large screens only hits and unclear results are named; the others gave an inactive call; ! = repeats disagree. Unless noted, calls come from the whole dose curve; as a rule, active = well fitted curve in the direction sought with a large enough effect; inconclusive = small, poorly fitted or top-dose-only effect, or another doubt; inactive = no such curve, though single readings can be large; an effect the other way counts as inactive or inconclusive.

CN1C[C@@H](NC(=O)c2ccccn2)C[C@H]1c1nc(-c2ccc(Cl)cc2)no1	3T3 cytotox inconclusive, GPT2 inh inconclusive, Luciferase inh 70.8µM, HEK293 tox 89.1µM
COc1cccc(-c2cccc(CN3CCCC3C(=O)NCc3ccc(F)cc3F)c2)c1 (stereo not drawn)	3T3 cytotox inconclusive, HEK293 tox inconclusive (no result: NPR1 antag, Luciferase inh)
COc1cccc(-c2ccc(CN3CCCC(NC(=O)Nc4ccc(Cl)cc4)C3)cc2)c1 (stereo not drawn)	3T3 cytotox inconclusive, HEK293 tox inconclusive (no result: NPR1 antag, Luciferase inh)
O=C(c1ccccc1F)N1CCC2(CC1)C(=NC1CCCC1)NC(=O)N2c1cccnc1	3T3 cytotox 35µM (no result: NPR1 antag, Luciferase inh)
CC(C)NC(=O)c1ccccc1OCC1CCCN(Cc2ccc(F)cc2)C1 (stereo not drawn)	3T3 cytotox inconclusive, HEK293 tox 40µM
COc1ccc(CCNC(=O)c2c(C)noc2-c2ccc(OC(F)(F)F)cc2)cc1	HEK293 tox 50µM
O=C(CN1CCOCC1)N1CCNc2cnc(Nc3ccc(-n4ccnc4)cc3)nc2C1	3T3 cytotox 39.8µM
c1ccc(CN2CCNc3cnc(Nc4ccc(N5CCOCC5)cc4)cc3C2)cc1	3T3 cytotox 40µM, GPT2 inh inconclusive, NPR1 antag inconclusive, Luciferase inh inconclusive, HEK293 tox 71µM
CCn1ncc(NC(=O)Cn2ncc3cc(-c4ccc(F)cc4F)ccc32)n1	3T3 cytotox inconclusive, NPR1 antag 13µM, Luciferase inh inconclusive
O=C(Nc1ccc(Cl)cc1)N1CCCC(C(=O)N2CCC(c3ccccc3)CC2)C1 (stereo not drawn)	3T3 cytotox inconclusive, HEK293 tox inconclusive (no result: NPR1 antag, Luciferase inh)
COc1cccc(Nc2cc3[nH]ccc3c(C(=O)NCc3c(C)cc(C)[nH]c3=O)n2)c1	3T3 cytotox 40µM, Luciferase inh inconclusive, HEK293 tox 71µM
COc1ccc(C(=O)NC2CCN(c3cc(-c4ccc(Cl)cc4)[nH]n3)CC2)cc1	none
CN(C)S(=O)(=O)N1CCc2nn(CC3CC3)c(=O)n2CC1	none (no result: NPR1 antag, Luciferase inh)
COc1ccc(-c2cc(-c3c(C)noc3C)cc3c2C(=O)N(C)C3)cn1	3T3 cytotox inconclusive, NPR1 antag inconclusive, HEK293 tox 79µM
O=C(CCC1CCCN(CCCn2cccn2)C1)Nc1ccc(C(F)(F)F)cc1 (stereo not drawn)	3T3 cytotox inconclusive, HEK293 tox inconclusive
CCN1c2cc(C(=O)Nc3cccc(SC)c3)ccc2C(=O)N2CCCCC21 (stereo not drawn)	3T3 cytotox inconclusive, HEK293 tox 22µM
COc1ccc(CNC(=O)c2noc(-c3ccc(C)cc3)n2)cc1OC	3T3 cytotox inconclusive, NPR1 antag 13µM, Luciferase inh inconclusive, HEK293 tox inconclusive
CC(C)CNc1ccc2c(n1)C(C)(C(=O)NC1CCOCC1)CN(Cc1ccccc1)C2 (stereo not drawn)	3T3 cytotox inconclusive, HEK293 tox 79µM
Cc1ccc(Cc2nc(C3CC(=O)N(c4ccc(Cl)cc4)C3)no2)cc1 (stereo not drawn)	3T3 cytotox inconclusive, HEK293 tox inconclusive
CCCCN(Cc1ccccc1)Cc1nc(-c2ccc(C(=O)OC)cc2)no1	Luciferase inh 8.9µM
COc1ccc(C2Cn3nnc(C(=O)N4CCN(C(=O)c5cc(F)ccc5Cl)CC4)c3CO2)cc1 (stereo not drawn)	3T3 cytotox inconclusive, NPR1 antag 12.6µM, HEK293 tox inconclusive
CCCc1nc(-c2nc(C3CCOC3)no2)cs1 (stereo not drawn)	Luciferase inh 28.2µM
O=C(CCc1ccccc1)N1CC(Oc2ccc(-c3nc(-c4ccccc4)no3)cc2)C1	NPR1 antag inconclusive, Luciferase inh inconclusive, HEK293 tox inconclusive
O=C(c1ccc(Cl)cc1)N1CCn2c(nn(-c3ccc(Cl)cc3)c2=O)C1	none (no result: NPR1 antag, Luciferase inh)
COC(=O)CNC(=O)C1CCCN(c2nccc(Nc3ccccc3OC)n2)C1 (stereo not drawn)	none (no result: NPR1 antag, Luciferase inh)
O=C1Nc2ccccc2C12CCN([S+](=O)([O-])c1ccsc1)CC2	GPT2 inh inconclusive, HEK293 tox 45µM
CC1=C[C@@H](CNC(=O)c2cccnc2)[C@H](C(C)C)C[C@H]1CC(=O)N1CCCC1	Luciferase inh 63.1µM
CCC(NC(=O)c1cc(Cn2ccc3ccccc32)[nH]n1)c1ncccc1C (stereo not drawn)	3T3 cytotox inconclusive, HEK293 tox inconclusive
CN1c2cc(C(=O)N3CCN(c4ccccc4F)CC3)ccc2C(=O)N2CCCCC21 (stereo not drawn)	HEK293 tox inconclusive
Cc1ccc(C(=O)N[C@H]2C[C@@H](c3nc(-c4ccc(C)cc4)no3)N(C)C2)cc1	none
Cc1ccc(Nc2ccnc(N3CCCC(C(=O)NCc4cccc(F)c4)C3)n2)cc1 (stereo not drawn)	3T3 cytotox inconclusive, HEK293 tox 50µM (no result: NPR1 antag, Luciferase inh)
O=C(c1ccncc1)N1CCC2(CC1)CC(c1cccc(C(F)(F)F)c1)=NO2	HEK293 tox 89.1µM (no result: GPT2 inh, NPR1 antag, Luciferase inh)
O=C(O)CCn1ncc2cc(OC3CCN(C(=O)COc4ccccc4)CC3)ccc21	3T3 cytotox 50µM
O=C(NCc1ccccc1)c1ccccc1OC1CN(Cc2cccc(F)c2)C1	3T3 cytotox inconclusive, HEK293 tox 28.2µM
O=C(Nc1cccc(C(F)(F)F)c1)O[C@@H]1CO[C@H]2[C@@H]1OC[C@@H]2n1nnnc1SC1CCCC1	3T3 cytotox 40µM, NPR1 antag inconclusive, HEK293 tox inconclusive
COc1ccc(-c2cc(N3CCCN(C(=O)c4ccc(Cl)cc4)CC3)n[nH]2)cc1	HEK293 tox inconclusive
O=C(c1ccc(Cl)nc1)N1CCCC(C(=O)N2CCC(N3Cc4cccn4C3=O)CC2)C1 (stereo not drawn)	none (no result: NPR1 antag, Luciferase inh)
Cc1cc(C)c([S+](=O)([O-])c2nnn3c2nc(N2CCCCC2)c2ccccc23)c(C)c1	none (no result: NPR1 antag, Luciferase inh)
CC1(c2ccccc2)N(Cc2ccccc2)C(=O)OC12CCN(c1cccnc1)CC2 (stereo not drawn)	3T3 cytotox 89µM, HEK293 tox 71µM
Fc1ccc(-c2ccc3ncc(Nc4ccncc4)n3n2)cc1	3T3 cytotox inconclusive, HEK293 tox 100µM
Cc1ccc(OCc2nc(C3CN(C(=O)c4ccc5[nH]ccc5c4)C3)no2)cc1	3T3 cytotox inconclusive, HEK293 tox inconclusive (no result: NPR1 antag, Luciferase inh)
CCOCC1(C)COc2ccc(C(=O)N(C)c3ccccc3)cc2N1 (stereo not drawn)	HEK293 tox inconclusive
O=C1Nc2ccc(-c3ccccc3F)cc2C(=O)N2CCN(C(=O)C3CCCCC3)C[C@H]12	3T3 cytotox inconclusive, HEK293 tox inconclusive
CC(C)(CNC(=O)c1cccc(-c2noc(C(F)(F)F)n2)c1)c1coc(-c2ccccc2)n1	none (no result: 3T3 cytotox, NPR1 antag, Luciferase inh, HEK293 tox)
Cc1ccc(NC(=O)N2Cc3[nH]cnc3C[C@H]2c2nc(-c3ccc(Cl)cc3)no2)cc1	3T3 cytotox inconclusive, NPR1 antag inconclusive, Luciferase inh 39.8µM, HEK293 tox 70.8µM
C[S+](=O)([O-])c1ccc(-c2nc(C(=O)NCc3ccc4c(c3)OCO4)n3ccccc23)cc1	none
